# Experimental data reported in PubChem BioAssay (NCATS).
# Inconclusive results are not listed. Values without a mark were called inactive. Calls of active or inactive are those of the source. Calls follow the shape of the dose curve; as a rule, active = well fitted inhibition curve with a large enough effect; inconclusive = small, poorly fitted or top-dose-only effect; inactive = flat fitted curve, though single readings scatter.
# Biological target: Calcium and integrin-binding protein 1 (Homo sapiens) (UniProt Q99828)
# Sequence (Q99828 whole entry, looked up): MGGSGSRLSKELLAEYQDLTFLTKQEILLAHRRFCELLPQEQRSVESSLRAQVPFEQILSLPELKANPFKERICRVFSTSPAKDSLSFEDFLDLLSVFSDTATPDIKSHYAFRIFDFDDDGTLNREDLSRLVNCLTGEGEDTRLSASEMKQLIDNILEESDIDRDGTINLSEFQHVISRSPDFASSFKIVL
# Assay: Primary qHTS for Identification of Calcium Integrin Binding Protein 1 (CIB1) Competitor (AID 1508620);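 also: GST tagged CIB1 binding a fluorescein labelled alphaIIb integrin peptide tracer; top concentration of the series differs between compounds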
# Details: CIB1-GST / FITC-alphaIIb peptide fluorescence polarization; series mostly up to 114 µM; activity change, negative = inhibition: at the top concentration
# Outline: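 CIB1-GST (1 uM final) and compound incubated 15 min at room temperature before adding FITC-alphaIIb peptide tracer (100 nM final). Competition for binding read by fluorescence polarization (ex 480, em 540) after another 15 min at room temperature.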
# % is scaled to controls: 0 for no effect and ±100 for the full control effect.
SMILES,"activity change, negative = inhibition",Potency
COc1cc(OC)c(C(CC(=O)N2CC(C)CC(C)C2)c2ccc3c(c2)OCO3)c(OC)c1 (centres undefined),-2.11% [at 228 µM],–
COc1ccc(-c2ccc(NC(=O)c3cccs3)cn2)cc1,0.114%,–
O=C(Nc1ccc2ccccc2c1)Nc1nnc(-c2ccc(O)cc2)s1,1.92%,–
O=C(Nc1ccc(Cl)cc1)Nc1nnc(-c2ccncc2)s1,2.47%,–
CC(C)CC(OC(=O)CNC(=O)c1ccccc1)C(=O)Nc1cc(C(F)(F)F)ccc1Cl (centres undefined),0.0086%,–
Cc1ccc2nc(NC3=NC4(CCCC4)C4=C(CCCC4=O)N3)oc2c1,-16%,–
Cc1c(C(=O)OCC2CCCO2)[nH]c2c1C(=O)CCC2 (centres undefined),-11.3%,–
COc1ccc(C2c3c(N)nc(CCCc4ccccc4)nc3Oc3ccc4ccccc4c32)cc1OC (centres undefined),6.89%,–
COc1ccc(OC2=NS(=O)(=O)c3ccccc32)cc1,1.06%,–
Nc1ncnc2c1ncn2[C@@H]1O[C@H](CN[S+](=O)([O-])NC(=O)c2cccc(-c3noc(-c4ccccc4F)n3)c2)[C@@H](O)[C@H]1O,-9.64%,–
O=C(Nc1cccnc1)C1CCCCC1,8.16%,–
CC(=O)Nc1sc2c(c1-c1nc3ccccc3s1)CC(C)NC2 (centres undefined),12%,–
CCNC(=O)c1ccc(-c2ccc3ncnc(NCCc4cnc[nH]4)c3c2)o1,-12.5%,–
Cc1cc(C)nc(NC(=S)N2CCN(c3noc4ccccc34)CC2)c1,-3.73%,–
c1ccc(CN(Cc2ccccc2)Cc2nnc(-c3cc4ccccc4[nH]3)o2)cc1,-1.42%,–
COc1ccc(C2Nc3ccccc3C(=O)N2Cc2ccccc2)cc1COc1ccc(NC(=O)c2ccccc2)cc1 (centres undefined),12%,–
COc1ccnc(NCc2ccc(O)c3ncccc23)c1,8.74%,–
Cn1cc(C[C@H](C(=O)O)N2C(=O)c3ccc(C(=O)O)cc3C2=O)c2ccccc21,-3.89%,–
O=C(c1ccc2c(c1)ncn2-c1cccc(Cl)c1)N1CCCCC1,5.27%,–
O=C(O)c1ccc(-n2cccc2/C=C2\SC(=O)N(Cc3ccc(F)cc3)C2=O)cc1,5.21%,–

SMILES,"activity change, negative = inhibition",Potency
O=C1Nc2ccccc2/C1=C\c1ccc(C(=O)O)cc1,-6.69%,–
O=C1Nc2cccc(Cl)c2/C1=C\c1cc(Cl)c(O)c(Cl)c1,-8.16%,–
O=C(OCC#CCSc1nnc(-c2cccc3ccccc23)o1)c1ccsc1,1.84%,–
O=C(/C=C/c1ccccc1)Nc1cccc(S(=O)(=O)Nc2ccccc2F)c1,–,inactive
O=C(CNC(=O)c1ccccc1)N[C@H](C(=O)Nc1cc(C(F)(F)F)ccc1Cl)c1ccccc1,–,inactive
Cc1cc(C)nc(NC(=S)N2CCN(c3cccc(OC(F)F)c3)CC2)c1,-7.5%,–
NC(=O)C1CCN(c2nccc(-c3ccc4c(c3)OCCO4)n2)CC1,-23%,–
Fc1cccc(CNc2ncnc3ccc(-c4cccc(Cl)c4)cc23)c1,-1.5%,–
Cc1c(P(=S)(c2ccccc2)c2ccccc2)c2ccccc2n1Cc1ccccc1,0.589%,–
O=C(O)c1ccc2c(c1)C(=O)N([C@]1(C(=O)O)C[C@H]1c1ccccc1)C2=O,-2.57%,–
FC(F)(F)c1ccccc1-c1nc(NCc2ccc(-c3cccc4ccccc34)cc2)c2ccccc2n1,7.88%,–
CC(C)COc1ccc(-c2csc(N3CCC(C(N)=O)CC3)n2)cc1,-3.65%,–
O=C1Nc2ccccc2/C1=C\c1cc(Br)c(O)c(Br)c1,2.59%,–
N/C(=N\c1nnc(-c2ccncc2)s1)Nc1ccc(Cl)c(Cl)c1,7.38%,–
CCCN(Cc1cccs1)c1ncnc2ccc(-c3ccc4c(c3)OCO4)cc12,9.67%,–
CC(=O)N1CCN(c2ccc(NCc3ccccc3)cc2)CC1,-14%,–
O=C(O)c1ccc(O)c2ncc(N3CCCN(CCc4ccncc4)CC3)cc12,-7.26%,–
COc1ccc(N2C[C@]34C=C[C@H](O3)C(C(=O)O)C4C2=O)cc1 (some centres undefined),-3.16%,–
COc1ccc(Cn2c(C)nnc2-c2cnn(C)c2N)cc1OC,1.06%,–
